Hits are enriched below; roughly 6.3% of the tested compounds scored in any of these assays.
HepG2 tox: kills HepG2 cells in TGF-b inhibitor counter-screen; Potency, µM (doses to about 46.1 µM), inactives show top-dose activity change, negative = cytotoxicity, usual class: cytotoxic; HepG2 CAGA-GFP viability, ATP luminescence, 18 h; hit rate 0.76% among 410,000; AID 588856
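CellTiter-Glo luminescence gave cytotoxicity after 18 hours at 37 degrees C. The cells were HepG2 CAGA-GFP in 1% FBS DMEM, stimulated with 500 pg/mL TGF-beta after compound addition. %Activity was normalised to no-cell wells (complete cell-killing) and DMSO (no toxicity), and curves were fitted and classified.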
VP16 counter: inhibits Gal4-VP16 luciferase reporter, ROR gamma counter-screen; hit rate 3.5% among 310,000; Potency, µM (doses to about 53.6 µM), inactives show top-dose activity, negative = inhibition, most hits filed as inhibitors; AID 2546; Drosophila S2 Gal4-VP16 UAS-luciferase, luminescence, 20 h;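 note: Gal4-VP16 expression switched on by copper sulfate through the metallothionein promoter; % is set by controls: 0 for no effect and ±100 for the full control effect; nearly all actives have a fitted effect of over 50% in size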
ATXN2 expr inh: reduces ATXN2 reporter expression in HEK-293 cells; HEK-293 ATXN2-luciferase reporter, luminescence, 24 h; Potency, µM (titrated, usually from 57 µM), for the others: top-dose activity change, negative = inhibition, actives largely listed as inhibitors; hit rate 0.72% among 360,000; AID 1745845; note: % is set by controls: 0 for no effect and ±100 for the full control effect; nearly all actives have a fitted effect of over 55% in size
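ATXN2-luciferase reporter cells (luciferase flanked by upstream and downstream ATXN2 gene portions) were treated 24 h at 37 °C with compounds at up to 57 uM. SteadyGlo luminescence gave expression; GF-AFC fluorescence gave viability.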
TGFb SMAD3 inh: inhibitors of TGF-b signaling; AID 588855; Potency, µM (series often up to 46.1 µM), for the others: at the highest dose activity, negative = inhibition, most hits filed as inhibitors; hit rate 1.2% among 410,000; HepG2 CAGA-GFP TGF-b/SMAD3 reporter, GFP fluorescence, 18 h; TGF-beta stimulated, 500 pg/mL final; note: % is set by controls: 0 for no effect and ±100 for the full control effect; nearly all actives have a fitted effect of over 65% in size
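Using HEPG2 CAGA-GFP reporter cells at 1000 cells/well, we pinned test compounds, stimulated with recombinant TGF-beta (500 pg/mL final) and measured total well GFP after 18 h.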
RORg inh: blocks mouse ROR gamma transcriptional activity; Drosophila S2 Gal4-RORgamma UAS-luciferase reporter, 20 h; Potency, µM (top dose mostly 53.6 µM), inactives show top-dose activity change, negative = inhibition, usual class: inhibitors; P51450; hit rate 5.4% among 310,000; note: % is set by controls: 0 for no effect and ±100 for the full control effect; nearly all actives have a fitted effect of over 60% in size
Target sequence (P51450 whole entry, looked up, the tested form may be a part): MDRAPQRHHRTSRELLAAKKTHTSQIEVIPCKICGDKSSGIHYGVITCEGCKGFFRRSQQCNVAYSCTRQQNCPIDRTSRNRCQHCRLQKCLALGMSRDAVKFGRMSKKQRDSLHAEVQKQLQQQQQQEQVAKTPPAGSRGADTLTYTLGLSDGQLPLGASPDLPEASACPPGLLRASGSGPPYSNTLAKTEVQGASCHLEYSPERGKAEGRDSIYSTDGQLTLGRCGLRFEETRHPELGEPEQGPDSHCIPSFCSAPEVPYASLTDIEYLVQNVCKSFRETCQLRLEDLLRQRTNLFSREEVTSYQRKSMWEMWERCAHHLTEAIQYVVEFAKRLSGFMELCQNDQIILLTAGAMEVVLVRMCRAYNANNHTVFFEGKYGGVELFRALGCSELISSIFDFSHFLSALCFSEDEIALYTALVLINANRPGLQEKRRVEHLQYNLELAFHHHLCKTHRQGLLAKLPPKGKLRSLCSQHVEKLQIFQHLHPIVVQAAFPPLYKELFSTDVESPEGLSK
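In this cell-based reporter format, copper sulfate (700 uM final) drives Gal4–ROR gamma fusion expression from a metallothionein promoter in Drosophila Schneider cells; compounds preincubated 1 hr, reporter read after 20 hr at ambient temperature.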
S2 tox: cell viability loss in ATXN counter-screen; S2 cells (HEK-293 line with an ATXN2-luciferase reporter) viability, CellTiter-Fluor protease fluorescence, 24 h; Potency, µM (top dose mostly 56.7 µM), hits mostly cytotoxic; hit rate 0.49% among 400,000; note: nearly all actives have a fitted effect of over 40% in size
The depositor's hits bear a star; i = inactive; ? = inconclusive; / = not tested or not shown; ! = not active in a repeat; [ ] = dose if it differs, or a comment. Calls come from the whole dose curve; as a rule, active = well fitted curve in the direction sought with a large enough effect; inconclusive = small, poorly fitted or top-dose-only effect, or another doubt; inactive = no such curve, though single readings can be large; an effect the other way counts as inactive or inconclusive. Potency is the fitted concentration of half-maximal effect.

SMILES	HepG2 tox	VP16 counter	ATXN2 expr inh	TGFb SMAD3 inh	RORg inh	S2 tox
CCOc1ccc(-c2csc(NC(=O)CSC3=NC(=O)CN3C(C)=O)n2)c2ccccc12	7.6%	7.94µM*	-19.5%	-3.7%	11.2µM*	i
O=C(CSc1nc2ccccc2n1CC(=O)Nc1ccc(F)cc1F)Nc1ccc(F)cc1	-8.9%	/	-13.3%	-14.7%	/	i
Cc1cc(C)c2nc(NNC(=O)c3ccc(S(=O)(=O)N4CCCCC4)cc3)sc2c1	-20.1%	8.91µM*	?	?	3.16µM*	i
S=C1NC2=C(CCC/C2=C\c2ccccc2)C(c2ccccc2)N1 (centres undefined)	-31.8%	8.91µM*	-2.8%	?	3.55µM*	i
COc1ccc(C2=Nn3c(nnc3-c3cccc(OC)c3OC)SC2)c(OC)c1	/	17.8µM*	/	/	?	/
O=C(C[C@@H]1C/C=C/CC[C@H](Cc2ccc(F)cc2)C(=O)O[C@H](c2ccccc2)CNC1=O)NCCO	-7.5%	/	-0.5%	-4.2%	/	i
COc1cccc(-c2nnc(NC(=O)c3ccccc3Br)o2)c1	-14.0%	3.16µM*	4.7%	-20.7%	5.01µM*	i
COc1ccc(CN(C)C(=O)Cc2ccc(S(=O)(=O)N3CCOCC3)s2)cc1OC	2.7%	/	/	5.7%	/	i
O=C(N/N=C/c1ccco1)c1cccc([N+](=O)[O-])c1	-21.1%	-28.2%	6.3%	2.6%	?	i
CCC1=Nc2cc(C(=O)NCc3ccccc3OC)ccc2Sc2ccc(Cl)cc21	-3.5%	/	/	0.1%	/	/
CC(C)N(C(=S)Nc1cc(S(=O)(=O)N2CCOCC2)ccc1Cl)c1ccccc1	3.4%	-4.1%	7.1%	-4.8%	1.7%	i
Nc1ccc2c(c1)[nH]c(=O)c1ccccc12	-2.5%	/	1.1%	-16.1%	/	i
Cc1cc2ccccc2n1CCNC(=O)C(C)C	1.9%	-8.3%	-22.7%	9.0%	?	i
O=C(c1cc(-c2ccc(Cl)c(Cl)c2)on1)N1CCCCCC1	-7.4%	4.6%	63.7%	-9.3%	-21.1%	i
CCOC(=O)c1c(NC(=O)c2ccccc2Cl)sc2c1CCCC2	-34.9%	/	7.5%	106.7%	/	i
CCOC(=O)c1ccc2c(c1)nc(SC/C(O)=C(\C#N)c1nc3ccccc3[nH]1)n2CC	-13.9%	-2.0%	2.9%	-4.3%	5.01µM*	i
CCOC(=O)N1CCN(C(=O)c2ccc(-c3ccccc3OC)nc2N2CCC(N3CCCC(CO)C3)CC2)CC1 (centres undefined)	/	/	/	/	/	i
CC1CCN(CCCn2c(=S)[nH]c3c(sc4ccc([N+](=O)[O-])cc43)c2=O)CC1	0.8%	5.0%	-22.8%	0.2%	-31.5%	?
O=c1c2c3c(sc2[nH]c(=S)n1Cc1ccco1)CCC3	-18.1%	?	-1.2%	-2.7%	?	i
Cc1cccc(N2CCN(C(=O)CCN3C(=S)NC(C)(C)CC3C)CC2)c1C (centres undefined)	-1.1%	?	-31.5%	-12.3%	4.47µM*	?
CCOC(=O)CN=C1CC(C)(C)CC2=C1Sc1ncnc(N(C)C)c1N2	-20.3%	?	-1.1%	-12.7%	11.2µM*	i
C#CCOCCOCCOCCNc1nc(N2CCN(C(=O)CCCCCCCCCCNC(=O)Cn3cc(CCCCCN)nn3)CC2)nc(N2CCN(C(=O)CCCCCCCCCCNC(=O)Cn3cc(CCCCCN)nn3)CC2)n1	-35.0%	/	-19.2%	?	/	?
O=C(Nc1cnn(Cc2ccc(F)cc2)c1)C(c1ccccc1)c1ccccc1	-5.2%	-1.2%	-28.8%	12.6µM*	33.5%	i
CCn1c(-c2cc(-c3cc(C)ccc3C)nc3ccccc23)n[nH]c1=S	11.5%	-0.6%	-13.7%	-14.9%	?	i
CCOc1ccc(NC(=O)c2ccc3c(=O)n4c(nc3c2)CCCCC4)cc1	8.91µM*!	-6.7%	-7.3%	5.9%	11.5%	i
SMILES	HepG2 tox	VP16 counter	ATXN2 expr inh	TGFb SMAD3 inh	RORg inh	S2 tox
CC(=O)[C@@]1(O)Cc2c(O)c3c(c(O)c2[C@H](O[C@H]2C[C@H](N)[C@H](O)[C@H](C)O2)C1)C(=O)c1ccccc1C3=O	-131.1%	/	-74.1%	-44.2%	/	?
O=C(Nc1ccc(O)c(-c2nc3ccccc3o2)c1)C1(c2ccc(Br)cc2)CCCC1	-13.1%	5.62µM*	-0.7%	?	6.31µM*	i
Cc1nc(NC(=S)NC(=O)c2cccs2)ccc1Br	-16.3%	12.6µM*	0.0%	1.6%	1.41µM*	i
O=C(C[C@H]1C/C=C\C[C@@H](Cc2ccc(F)cc2)C(=O)O[C@H](c2ccccc2)CNC1=O)NCCO	12.6µM*	/	11.5%	-13.1%	/	i
Cc1cnc(NC(=O)CCCc2nc3ccccc3s2)s1	-3.6%	-0.6%	2.51µM*	?	-36.6%	?
COc1cc(-c2cc(C)c3c(OC)ccc(OC)c3n2)cc2c1OCCN(C(=O)C(C)c1n[nH]c(=O)c3ccccc13)C2 (centres undefined)	/	/	/	/	/	i
O=C1CCN(CCc2ccccc2)CCN1C(CSc1ccc(Br)cc1)Cc1ccccc1 (centres undefined)	12.8%	4.2%	/	-6.3%	?	/
COc1cccc(-c2nnc(NC(=O)c3cccc(F)c3)o2)c1	-5.4%	0.794µM*	?	?	0.316µM*	i
CC(C)CC(/C(O)=C(\C#N)c1nc2ccccc2[nH]1)N1C(=O)c2ccccc2C1=O (centres undefined)	-3.6%	20µM*	-21.7%	?	7.94µM*	?
C/C(=N\NC(=O)c1c(Cl)cnn1C)c1ccc(NC(=O)c2ccncc2)cc1	10µM*	29.1%	-21.6%	4.0%	-8.6%	i
COc1ccc(CNC(=O)Cc2c(C)c3cc4c(C)coc4cc3oc2=O)cc1	-3.3%	/	/	8.2%	/	/
O=C(NNc1nc(=O)c2cccnc2s1)c1ccccc1O	-26.8%	-89.6%	-29.5%[11.3 µM]	1.1%	0.0501µM*	i
Oc1ccc(C[C@H]2CN([C@@H](Cc3cccc(O)c3)CN3CCC[C@@H]3CN3C(=S)NC[C@@H]3Cc3ccccc3)C(=S)N2CC2CCCCC2)cc1	-45.5%	/	15.8µM*	5.01µM*	/	12.6µM*
CCOc1cc(C=C(C(=O)OC)C(=O)OC)ccc1OCc1ccc([N+](=O)[O-])cc1	-52.1%	?	31.6µM*	12.6µM*	?	?
COc1ccc(Oc2ncc3nc(CCc4ccccc4)c(=O)n(CCC#N)c3n2)cc1	/	5.4%	/	/	27.3%	/
CC(OC(=O)c1ccc2c(c1)OCO2)C(=O)NC1CCCCC1 (centres undefined)	-4.6%	/	/	-2.4%	/	i
CCOC(=O)CN[C@@H](C(=O)N1CC[C@H]1C(=O)NCc1ccc(/C(N)=N/O)cc1)C1CCCCC1	/	/	/	/	/	i
Cc1cccc(Oc2ccc(NC(=O)c3ccccc3C(=O)O)cc2)c1C	-11.3%	9.6%	4.3%	2.8%	17.4%	i
NNC(=O)c1nc2ccccc2s1	-48.8%	/	/	-11.0%	/	i
COc1cc(OC)nc(C(NC(=O)C2CCN(Cc3c[nH]c4ccccc34)CC2)c2ccc(Cl)cc2)n1 (centres undefined)	10µM*	/	?	?	/	/
CCN1CCCC1CNC(=O)c1ccc2c(c1)NC(=O)/C(=C\c1ccc(OC)c(OC)c1)S2 (centres undefined)	12.6µM*	?	/	12.6µM*	?	/

Screens: PubChem, National Center for Advancing Translational Sciences (NCATS)
